# rTrxR1 inhibitor: qHTS Assay for Inhibitors of Mammalian Selenoprotein Thioredoxin Reductase 1 (TrxR1): qHTS | recombinant rTrxR1, NADPH fluorescence consumption, selenite substrate | Potency, µM (highest dose often 114 µM), inactives show top-dose activity change, negative = inhibition, hits mostly inhibitors | 390,000 tested, 1% active; further: nearly all actives have a fitted effect of over 65% in size
#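 Rat TrxR1 (90 nM in the dispensed reagent) was pre-reduced with 400 uM NADPH for 5 min at room temperature, then incubated with compound for 15 min. After 400 uM selenite was added, NADPH fluorescence (Ex 340/Em 450 nm) was followed for 8 min.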
# Sfp PPTase inh: qHTS Assay for Inhibitors of Bacillus subtilis Sfp phosphopantetheinyl transferase (PPTase); Biochemical Sfp PPTase activity, qHTS; Potency, µM, inactives show largest response in the series, negative = inhibition, actives largely listed as inhibitors; AID 1490, 2009; 310,000 tested, 3.5% active;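 further: the enzyme is Sfp with the accession as filed and its product quenches rhodamine fluorescence; 0% = enzyme reaction without inhibitor and -100% = no enzyme wells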
#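 Reaction rates are the 30-min fluorescence difference (ex 525, em 598 nm) in wells containing 15 nM Sfp, 5 uM rhodamine-CoA and 12.5 uM BHQ-2-YbbR at pH 7.6 with 10 mM MgCl2.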
# mIDH1 inhibitor: qHTS for Inhibitors of mutant isocitrate dehydrogenase 1 (IDH1): qHTS; IDH1-R132H enzyme, NADPH consumption, diaphorase/resazurin fluorescence; Potency, µM (series often up to 76.6 µM), for inactives: top-dose activity change, negative = inhibition, actives largely listed as inhibitors; 390,000 tested, 0.093% active; further: nearly all actives have a fitted effect of over 65% in size
#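 IDH1-R132H (0.5 ug/mL dispensed) in pH 7.5 Tris buffer was preincubated 30 min with compound, then given a substrate mix of 0.016 mM NADPH and 2 mM alpha-KG for 80 min at room temperature; remaining NADPH was read by diaphorase/resazurin fluorescence.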
# VDR inhibitor: Inhibitors of the vitamin D receptor (VDR): qHTS | Vitamin D3 receptor (Homo sapiens), P11473 | VDR-SRC2-3 peptide fluorescence polarization, 2 h | Potency, µM, inactives show max response, negative = inhibition, actives largely listed as inhibitors | 400,000 tested, 0.93% active
#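 Fluorescence polarization assay of small-molecule disruption of VDR binding to coregulator peptide SRC2-3. Compounds and controls pin-transferred, then read after 2 h incubation at ambient room temperature.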
# PLK1 PBD inh: qHTS for Inhibitors of PLK1-PDB (polo-like kinase 1 - polo-box domain): Primary Screen. Serine/threonine-protein kinase PLK1 (Homo sapiens), P53350. 360,000 tested, 2.8% active. Potency, µM, without a hit: max response, negative = inhibition, usual class: inhibitors. AID 720504, 2013. Plk1 PBD binding of FITC phosphopeptide, fluorescence polarization; further: series mostly up to about 57 µM; nearly all actives have a fitted effect of over 65% in size
# Target sequence (P53350 whole entry, looked up, the tested form may be a part): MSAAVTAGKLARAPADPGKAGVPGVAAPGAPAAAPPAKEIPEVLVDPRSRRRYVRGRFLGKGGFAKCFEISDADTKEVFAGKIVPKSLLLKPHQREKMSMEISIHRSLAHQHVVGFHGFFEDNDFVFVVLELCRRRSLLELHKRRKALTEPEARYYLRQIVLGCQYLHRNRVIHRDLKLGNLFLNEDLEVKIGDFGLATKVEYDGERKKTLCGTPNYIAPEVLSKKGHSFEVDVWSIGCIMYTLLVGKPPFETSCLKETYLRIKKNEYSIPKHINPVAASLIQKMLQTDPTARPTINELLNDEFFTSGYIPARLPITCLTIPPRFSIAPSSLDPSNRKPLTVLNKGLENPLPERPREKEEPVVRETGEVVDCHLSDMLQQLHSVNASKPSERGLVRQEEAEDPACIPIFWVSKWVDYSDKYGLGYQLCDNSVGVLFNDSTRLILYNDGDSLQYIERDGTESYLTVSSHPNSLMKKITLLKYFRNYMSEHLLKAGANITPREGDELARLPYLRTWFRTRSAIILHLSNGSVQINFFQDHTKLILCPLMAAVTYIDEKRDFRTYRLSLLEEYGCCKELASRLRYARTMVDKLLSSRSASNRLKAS
# TrxR1 substrate: qHTS Assay for Substrates of Mammalian Selenoprotein Thioredoxin Reductase 1 (TrxR1): qHTS; Thioredoxin reductase 1, cytoplasmic (Rattus norvegicus), O89049; Potency, µM (highest dose often 114 µM), for inactives: at the highest dose activity change, negative = substrate turnover; 390,000 tested, 0.01% active; purified TrxR1 substrate turnover, NADPH consumption readout; further: nearly all actives have a fitted effect of over 50% in size
#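 Rat TrxR1, dispensed at 90 nM, was prereduced with 400 uM NADPH (final) for 5 min at ~22 deg C, then incubated with compound 15 min before 400 uM selenite. A first-read NADPH fluorescence drop versus no-compound background flagged substrates.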
# Starred values were filed as active, the others as inactive; ? = inconclusive; nt = no result shown; ! = repeats disagree; [ ] = dose if it differs, or a comment. Most compounds without a hit are left out; they make up all but 5.2% or so of the library. The call rests on the fitted dose curve; in most records, active means well fitted curve in the direction sought with a large enough effect; inconclusive means small, poorly fitted or top-dose-only effect, or another doubt; inactive means no such curve, though single readings can be large; an effect the other way counts as inactive or inconclusive. Unless noted, on the % scale 0 is the no-effect control and ±100 the full control effect; potency means the concentration at half of the fitted maximal effect.
SMILES,rTrxR1 inhibitor,Sfp PPTase inh,mIDH1 inhibitor,VDR inhibitor,PLK1 PBD inh,TrxR1 substrate
CCCn1nnnc1SCC(=O)c1ccc(NC(C)=O)cc1,15%,79µM*,4%,4%,-23%,6%
O=C(Nc1ccc(NC(=O)C2CC2)cn1)c1ccccc1Cl,5%[57.1 µM],-7%,3%,16%,24µM*,0%
O=C(C[n+]1ccccc1Cl)c1ccc2ccccc2c1,-5%,nt,nt,nt,nt,13%
c1ccc2c(c1)ccc1ccccc12,23%[57.1 µM],nt,9%,5%,-7%,-2%[57.1 µM]
O=C(Nc1nnc(-c2cccs2)o1)c1cccc(C(F)(F)F)c1,1%,14%,0%,?,30µM*,-15%
S=C1SCN(Cc2ccccn2)CN1Cc1ccco1,-19%,10µM*,-1%,?,?,4%
CCOc1cccc(C(=O)NC(=S)Nc2cccnc2)c1,-59%,45µM*,2%,-10%,-3%,11%[57.1 µM]
CCCCN(CC)c1nc(C)nc2c1c(C)c(C)n2-c1c(C)cc(C)cc1C,nt,-7%,nt,-1%,nt,nt
O=C(Cc1ccc(NC2=NC3CS(=O)(=O)CC3S2)cc1)NCc1ccc(Cl)cc1 (stereo not drawn),11%[57.1 µM],16%,3%,-3%,-2%,1%[57.1 µM]
Nc1ccc(N2CCCCC2)c(S(=O)(=O)Nc2ccc(Cl)cc2)c1,3%,11%,0%,-20%,-12%,-9%
O=C(N/N=C/C=C\c1ccco1)c1cccs1,?,22µM*,2%,-9%,-11%,-3%[57.1 µM]
COc1ccccc1CNC(=O)c1cc(C(C)=O)c[nH]1,9%,9%,-8%,-2%,-12%,-2%
CN(C)c1ccc(C=Nc2ccccc2)cc1,-20%,14%,-5%,-2%,-8%,-11%
O=C1OC(c2cccs2)=N/C1=C\c1ccc(-c2cccc(Cl)c2)o1,-18%,79µM*,?,-25%,3%,-8%
O=C(O)Cc1sc(-c2ccc(Cl)cc2)nc1-c1ccccc1,2%,15%,4%,?,24µM*,5%
Cc1ccc(SCc2[nH]nc3c2C2(CCSCC2)C(C#N)=C(N)O3)cc1,1%,-6%,-19%,2%,-2%,2%
COc1cc(NC(=O)c2cc([N+](=O)[O-])ccc2NC(=O)CNCc2ccccn2)cc(OC)c1,21%[57.1 µM],-14%,8%,3%,-5%,7%[57.1 µM]
CC(C)(CS)C(=O)N1CCC[C@H]1C(=O)O,nt,22µM*,nt,-14%,nt,nt
CC(C)(C)OC1NS(=O)(=O)OCC1NCOC(Cl)(Cl)Cl (stereo not drawn),1.8µM*,13µM*,-14%,?,?,5%
COC(=O)c1ccc(CN(C)S(=O)(=O)c2ccc(C)cc2)o1,32%,14%,4%,2%,-5%,13%
O=C(CSc1nnc(-c2ccc(Cl)cc2)n1Cc1ccco1)Nc1ccc2c(c1)OCCO2,?,32µM*,1%,26%,-6%,6%
N#CC1=C2SCN(Cc3ccco3)CN2C(=O)CC1c1c(F)cccc1Cl (stereo not drawn),?,2.8µM*,3%,?,27µM*,-5%[57.1 µM]
Nc1c(C(=O)NC2CCCC2)sc2nc(-c3cccs3)ccc12,5%[57.1 µM],45µM*,-9%,-19%,-17%,1%[57.1 µM]
COc1ccc(-c2nc(CS(=O)CC(=O)NCCC3=CCCCC3)c(C)o2)cc1 (stereo not drawn),16µM*,?,15%,-17%,-30%,-3%[57.1 µM]
CC(=O)Nc1ccc(Nc2nc3ccc(C)cc3n3nnnc23)cc1,-9%,nt,-13%,-2%,nt,4%
SMILES,rTrxR1 inhibitor,Sfp PPTase inh,mIDH1 inhibitor,VDR inhibitor,PLK1 PBD inh,TrxR1 substrate
Cc1cc(CNC(=O)C2CCC(=O)N(Cc3cccc(C(F)(F)F)c3)C2)no1 (stereo not drawn),4%,19%,7%,-8%,-3%,2%
O=c1cc(O)n(-c2ccc(Cl)cc2)c(=S)[nH]1,?,50µM*,5%,-19%,-21%,-8%[57.1 µM]
COC(=O)c1cc(S(=O)(=O)N2CCN(c3ccc(OC)cc3)CC2)c[nH]1,15%,nt,-4%,7%,nt,5%
N=C1/C(=C\c2ccc(-c3ccc(C(=O)O)cc3)o2)C(=O)N=C2SC=C(c3ccccc3)N12,?,32µM*,0%,-8%,?,-10%
Clc1ccc(SCNc2ccccc2Cl)cc1,55%,45µM*,-2%,?,9.5µM*,-3%
CCN1C(=O)[C@@H]2[C@H]3C(=CC[C@H]2C1=O)C(=O)[C@H]1OC1[C@H]3O (stereo partly drawn),nt,9%,nt,nt,nt,nt
CC1=CC2=NC(=O)CC(C)(C(=O)N(CC(=O)NC3CCCC3)c3ccccc3C)N2C=C1 (stereo not drawn),-17%,-3%,0%,-20%,30µM*,121%
COc1ccc(NC(=O)c2cc(-c3ccc(C)o3)nc3ccccc23)c(OC)c1,?,nt,-3%,-6%,-12%,-5%
O=C(COc1ccc(S(=O)(=O)NC2CCCCC2)cc1)NCc1cccnc1,18%,10%,9%,-11%,-11%,8%[57.1 µM]
N#Cc1ccc(C(=O)N(Cc2ccco2)Cc2cccs2)cc1,-31%,nt,nt,-2%,nt,12%[0.0914 µM]
COc1ccc(S(=O)(=O)Nc2ccncc2)c(C)c1C,19%[57.1 µM],89µM*,14%,-4%,-1%,-3%[57.1 µM]
O=C(CSc1ccc(-c2ccco2)nn1)NCc1ccc(F)cc1,50µM*,?,1%,-13%,-16%,7%
CC(C)c1ccc2c(c1)CC[C@@H]1[C@@](C)(CN)CCC[C@]21C,nt,-8%,nt,nt,nt,nt
CC(C)C(=O)N1CCC(n2nccc2NC(=O)CCc2ccccc2)CC1,-31%,4%,-8%,?,3.4µM*,-22%
CCC(CC)C(=O)N(C)c1c(C)nc2c(OCc3ccc(F)c(F)c3)cccn12,nt,nt,nt,nt,-2%,nt
Cn1c(SCc2nnc(-c3ccccc3Br)o2)nc2sc3c(c2c1=O)CCC3,13%,79µM*,2%,5%,-5%,7%
Cc1ccc2c(c1)-c1c(ssc1=S)C(C)(C)N2C(=O)c1ccco1,-8%,20µM*,-4%,-58%,2.1µM*,-15%

# Source: PubChem BioAssay (National Center for Advancing Translational Sciences (NCATS))
